Pf growth 48h: inhibits P. falciparum growth in the first generation, 48 h | P. falciparum luciferase growth in erythrocytes, 48 h | Potency, µM (top dose mostly 28.7 µM), inactives show at the highest dose activity change, negative = inhibition, hits mostly inhibitors | hit rate 5.9% among 310,000 | AID 504832; note: potency is the fitted concentration of half-maximal effect; % is set by controls: 0 for no effect and ±100 for the full control effect
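Erythrocytes infected with P. falciparum carrying an integrated firefly luciferase reporter (2% hematocrit, 0.1% parasitemia final) were exposed to compounds in RPMI 1640 with 0.5% Albumax at 37 C, 5% CO2. Growth inhibition was scored as reduced luminescence.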
CHX counter: affects cycloheximide protein synthesis inhibition readout, counter-screen; max response, %; hit rate 12% among 300,000; cell reporter, cycloheximide protein synthesis inhibition counterscreen; in the data active = max response mostly above about 13%, no sharp cut-off; inactive = mostly below about 14%; note: read at 38.3 µM for the half of the compounds with a filed dose; 0% is about no effect
NS1 function inh: blocks influenza NS1 protein function; Potency, µM (highest dose often 46.1 µM), without a hit: top-dose activity, positive = more growth; hit rate 0.4% among 270,000; AID 2326; calls by dose curve; note: potency is the fitted concentration of half-maximal effect; actives are rising curves; nearly all actives have a fitted effect of over 50% in size
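A cell-based growth assay was used: compounds that relieve NS1-induced slow growth of budding yeast raise OD600. Assay medium was yeast nitrogen base with ammonium sulphate and -URA supplement, pH 6.0, with 2% galactose.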
Sm TGR inh: S. mansoni TGR enzyme inhibition; Q962Y6; Potency, µM (top dose mostly 114 µM), for inactives: at the highest dose activity change, negative = inhibition, hits mostly inhibitors; hit rate 3% among 360,000; AID 485364; purified TGR, DTNB reduction, TNB absorbance 405 nm; note: potency is the fitted concentration of half-maximal effect; % is set by controls: 0 for no effect and ±100 for the full control effect; nearly all actives have a fitted effect of over 60% in size
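TGR 20 nM + NADPH 100 uM (dispensed conc.), cpd preinc 15 min RT; start with NADPH (500 uM addition) then DTNB (15 mM addition). Kinetic TNB absorbance, 405 nm filter. Four-parameter Hill fit across titration.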
Shiga toxin inh: Shiga toxin inhibition. hit rate 9.2% among 290,000. AID 2315. inhibition, % at 38.7 µM. Vero cells, Shiga toxin protein synthesis inhibition reporter; in the data active = inhibition mostly above about 28%, no sharp cut-off; inactive = mostly below about 43%; note: 0% is about no effect
Pf growth 96h: inhibits malaria parasite growth, 96 h | Potency, µM (highest dose often 28.7 µM), inactives show at the top dose activity change, negative = inhibition, actives largely listed as inhibitors | hit rate 6.9% among 320,000 | P. falciparum luciferase reporter growth, 96 h; note: potency is the fitted concentration of half-maximal effect; % is set by controls: 0 for no effect and ±100 for the full control effect
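Erythrocytes infected with luciferase-expressing P. falciparum were dispensed at 2% hematocrit and 0.05% parasitemia (final), then incubated with compounds 96 hours at 37 C in 5% CO2. Luminescence after detection reagent addition reported growth.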
* marks the source's active call; other numbers are inactive results; u = inconclusive; x = not tested or not shown; [ ] = dose if it differs, or a comment. The list is not random: actives were taken first. Their share in the collection is about 21%. Unless noted, calls come from the whole dose curve; as a rule, active = well fitted curve in the direction sought with a large enough effect; inconclusive = small, poorly fitted or top-dose-only effect, or another doubt; inactive = no such curve, though single readings can be large; an effect the other way counts as inactive or inconclusive.

SMILES | Pf growth 48h | CHX counter | NS1 function inh | Sm TGR inh | Shiga toxin inh | Pf growth 96h
Oc1ccc(/C=N/N=C/c2ccc(O)c(O)c2)cc1O | u | 23* | 15% | u | 21* | u
CCC(C)NC(=O)CSc1ccc(NC(C)=O)cc1 (stereo not drawn) | x | -5 | -2% | 1% | -2 | -5%
COc1ccc(-c2cc(-c3ccc(F)cc3)nc3c2COc2ccc(F)cc2-3)cc1 | x | x | x | -5% | x | x
O=C(Cn1c(C(F)(F)F)nc2ccccc21)OCC(=O)c1c[nH]c2ccccc12 | 12µM* | 1 | 7% | -15% | 5 | 4.1µM*
O=C(O)c1cccc(COc2ccc3c(c2)CCC3)c1 | u | 35* | -59% | 13% | 44 | 29%
COc1ccccc1NC(=O)CC(C)n1nc(C)cc1C (stereo not drawn) | x | x | x | 3% | x | x
CS(=O)(=O)c1ccc(Cl)c(NC(=O)COC(=O)c2ccc(-n3cnnn3)cc2)c1 | -3% | x | x | 0% | x | u
CCCCN(C)CCCNC(=O)C1CCC(CNS(=O)(=O)c2c(C)cc(C)cc2C)CC1 (stereo not drawn) | u | -1 | 0% | -19% | -22 | 0%
Cc1ccc(S(=O)(=O)Nc2nc3ccccc3nc2NCc2ccc3c(c2)OCO3)cc1C | 12% | -4 | 9% | 2% | -9 | -20%
O=C(CS(=O)(=O)c1ccc2ccccc2c1)N1CCCCCC1 | -6% | 44* | x | 2% | 51* | u
CN1CCN(c2ccccc2NC(=O)c2ccc(-c3ccccc3[N+](=O)[O-])o2)CC1 | 5.2µM* | -1 | -4% | 3% | -3 | 29%
COc1ccccc1/C=C/C(=O)NCC(=O)N/N=C(/C)c1ccc(Cl)cc1 | 18% | 1 | 4% | -20% | -3 | 21%
O=C(NN=C1CCCC1)c1n[nH]c2c1CCCC2 | 50% | 32* | 5% | x | 59* | 1%
O=C(CNC(=O)c1ccccc1)N/N=C/c1cccs1 | 44% | -1 | 1% | 6% | 30 | u
CCOc1ccc(CNC(=O)C2=Cc3cccc(OC)c3OC2)cc1 | x | x | x | -7% | x | x
Cc1ccc(S(=O)(=O)c2nc(S(C)(=O)=O)sc2N(C)C)cc1 | -25% | -5 | 6% | 25µM* | -18 | -1%
Cc1ccc(S(=O)(=O)c2c(N)n(Cc3ccco3)c3nc4ccccc4nc23)cc1C | 10µM* | -3 | u | 10µM* | -12 | x
COC(=O)Nc1nc2c(s1)CCCC2 | 46% | 28* | 1% | 0% | 36* | x
Nc1ccc(-c2nc3nc(N)nc(N)c3nc2-c2ccc(N)cc2)cc1 | 10µM* | 1 | 2% | 6% | -3 | u
CCOc1ccc2c(c1)sc(=NC(=O)C1CC1)n2C | u | 39* | -30% | -2% | 62* | u
COc1ccc(NC(=O)c2ccc(OC(=S)N(C)c3ccc(OC)cc3)cc2)cc1 | -6% | -1 | -4% | 3% | 11 | 74%
CCCCCC[n+]1c(-c2ccccc2)csc1Nc1ccccc1 | 3.3µM* | -7 | -32% | -16% | -6 | u
COc1ccc(C(=O)N(Cc2ccccc2)c2cccc(C)c2)c(OC)c1OC | 0% | -2 | 3% | -11% | -25 | u
CC1CCC(NC(=O)C2CCC(CNS(=O)(=O)c3cccc4cccnc34)CC2)CC1 (stereo not drawn) | -9% | 2 | 10% | -14% | 8 | 12µM*
CCOc1ccc(N2CC(NC(=O)CCc3ccccc3)CC2=O)cc1 (stereo not drawn) | x | x | x | 2% | x | x
SMILES | Pf growth 48h | CHX counter | NS1 function inh | Sm TGR inh | Shiga toxin inh | Pf growth 96h
COc1cccc(C(=O)NNC(=O)c2ccccc2)c1 | 68% | 43* | u | 2% | 69* | u
O=C(CNc1ccccc1Cl)c1ccc(Br)cc1 | u | 2 | -26% | 3% | x | u
O=S(=O)(c1ccccc1)c1nc(-c2ccc(F)cc2)oc1NCC1CCCO1 (stereo not drawn) | u | x | x | 45µM* | x | u
O=S(=O)(c1ccc(Br)cc1)N1CCCc2ccccc21 | 0% | 12* | -43% | -1% | -7 | u
COc1ccc(CCNC(=S)NNC(=O)c2c(Br)c(C)nn2C)cc1OC | -14% | -2 | -8% | -11% | -12 | u
COc1ccc(-c2ccc(CCC(=O)O)n2CC2CCCO2)cc1 (stereo not drawn) | u | 5 | x | 35µM* | 1 | 4%
Cc1ccc(S(=O)(=O)N2CCN(C(=S)NCc3ccc4c(c3)OCO4)CC2)cc1 | 1.9µM* | 10 | x | -2% | -17 | u
CCCCN(C)CCCNC(=O)c1cn(C)c2ccc(S(=O)(=O)N(C)C3CCCCC3)cc2c1=O | u | -2 | 2% | 5% | -1 | 5%
O=C(Nc1nc(-c2ccccn2)cs1)c1ccc([N+](=O)[O-])o1 | 2.9µM* | 16 | -2% | 10µM* | 10 | 2.3µM*
Cc1ccccc1-n1c(/C=C/c2ccccc2F)nc2ccccc2c1=O | x | x | x | 0% | x | x
c1ccc(CN2CCOCC2)cc1 | 4% | -5 | -1% | 2% | -18 | x
O=C(CNC(=O)c1cc(S(=O)(=O)N2CCCCC2)ccc1N1CCOCC1)Nc1ccc(F)c(F)c1 | u | x | x | 2% | x | 10%
CCCc1nnc(SCC(=O)Nc2cccc(Cl)c2Cl)o1 | 11% | -3 | -54% | -11% | -5 | 4%
CCOC(=O)c1[nH]c2ccc(OCC)cc2c1NC(=O)CN1CCN(c2ccccn2)CC1 | 7.4µM* | -2 | -64% | -21% | -21 | 4.7µM*
COc1ccc(NC(=O)CC2C(=O)N(C)C(=S)N2Cc2ccncc2)cc1 (stereo not drawn) | u | 3 | 10% | -20% | -16 | 23%
COc1ccc(NC(=O)c2cc(C)nn2-c2ccccc2)cc1 | -1%[0.00184 µM] | 37* | -3% | 2% | 58* | 16%
CCOc1ccc(NC(=O)CSC2=Nc3ccccc3C3=NC(CC(=O)NCc4cccs4)C(=O)N23)cc1 (stereo not drawn) | x | x | x | 1% | x | x
COc1ccc(Cl)cc1NC(=O)CSc1nnc2[nH]c(=O)cc(C)n12 | x | x | x | 7% | x | x
CCOC(=O)Nc1ccc2c(c1)N(C(=O)CN1CCN(CCO)CC1)c1ccccc1CC2 | u | 4 | 12% | -14% | -10 | 12µM*
CC1(C)Cc2ccccc2C(NNC(=O)c2ccncc2)=N1 | 3% | -2 | 1% | 7% | -21 | 44%
Cc1cc(N2CCN(C)CC2)nc2ccc(NC(=S)N3CCCCC3)cc12 | 3.3µM* | 20 | 8% | -17% | 27 | 9.3µM*
CCOC(=O)c1sc(NC(=O)CSC(=S)N2CCN(C)CC2)nc1C | 8.3µM* | 8 | 3% | 6% | 26 | u
